Compounds without any hit were thinned out: in the full panel of roughly 79,000, 15% have a hit. Cut-off read from the data, not from the text of the source: active = growth inhibition above about 70%; inactive = the rest. Where a SMILES comes first, the peptide text is derived from it. The star is where a group is joined. Boc = CC(C)(C)OC(=O)*
Assays:
[1] = NCI Yeast Anticancer Drug Screen. Data for the rad50 strain (AID 155);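 note: 0% = growth of vehicle-only cultures of the same strain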; conditions: S. cerevisiae rad50 strain growth inhibition; at 50.0 µM; stronger effect = higher value
Method in brief: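 Readout: growth inhibition relative to vehicle-treated cultures. Compound exposure was carried out in a genetically defined yeast strain deficient in DNA damage repair.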

[2] = NCI Yeast Anticancer Drug Screen. Data for the mec2-1 strain (AID 157); conditions: S. cerevisiae mec2-1 strain, at 50.0 µM, stronger effect = higher value
Method in brief: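 Cells of the genetically defined mec2-1 yeast strain are incubated with test compound. Inhibition of growth is calculated against vehicle-treated controls.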

[3] = NCI Yeast Anticancer Drug Screen. Data for the sgs1 mgt1 strain (AID 161);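 note: 0% = growth of cultures given vehicle only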; conditions: S. cerevisiae sgs1 mgt1 strain, at 50.0 µM, stronger effect = higher value
Method in brief: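 Read-out: growth inhibition vs vehicle controls. Cells: mutant yeast strain deficient in DNA damage repair.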

[4] = NCI Yeast Anticancer Drug Screen. Data for the cln2 rad14 strain (AID 165);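 note: 0% = growth equal to vehicle treated cultures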; conditions: S. cerevisiae cln2 rad14 strain, at 50.0 µM, stronger effect = higher value
Method in brief: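 The screen exposed genetically defined yeast (cln2 rad14) to test compounds and scored growth inhibition relative to vehicle-treated controls.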

[5] = NCI Yeast Anticancer Drug Screen. Data for the bub3 strain (AID 167); conditions: S. cerevisiae bub3 mutant strain, at 50.0 µM, stronger effect = higher value
Method in brief: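 Readout: yeast growth inhibition, expressed relative to vehicle-only wells. The test organism is a mutant strain from a panel with lesions in DNA repair or checkpoint genes.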

[6] = NCI Yeast Anticancer Drug Screen. Data for the mlh1 rad18 strain (AID 175); conditions: S. cerevisiae mlh1 rad18 strain growth inhibition; at 50.0 µM; stronger effect = higher value
Method in brief: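 Compound-treated yeast growth, normalised to vehicle controls. Strain bears defined DNA repair mutations.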

Measured: growth inhibition

Cc1ccsc1C(=O)c1ccccc1[N+](=O)[O-]
inactive: [1] -3.65% | [2] -13.3% | [3] -6.7% | [4] -20.8% | [5] -7.35% | [6] 6.25%

O=[N+]([O-])c1cc(F)ccc1-c1ccc(F)cc1
inactive: [1] 2.35% | [2] -4.85% | [3] 0.7% | [4] -20.7% | [5] 2.8% | [6] 20.4%

O=c1[nH]c(=S)c2[nH]c(=O)n(-c3ccccc3)c2[nH]1
inactive: [1] -15.3% | [2] -7.5% | [3] -59.1% | [4] -26.7% | [5] -9.9% | [6] -14.7%

COc1ccc2nc(CC(C)C)c3c(c2c1)-c1ccccc1C3=O
inactive: [1] 1.35% | [2] -8.8% | [3] -10.2% | [4] -12.2% | [5] -0.35% | [6] -12.2%

O=C(CN1CCN(c2ccccc2)CC1)n1nnc2ccccc21
inactive: [1] -9.4% | [2] -3.9% | [3] -3.6% | [4] -13.8% | [5] -31.5% | [6] -6%

Cc1cc2ccccc2[nH]1
inactive: [1] 33.9% | [2] -15.3% | [3] -3.65% | [4] 3.1% | [5] 2.75% | [6] 10%

COc1c(CCl)cc(-c2sc3ccccc3c(=O)c2CCl)cc1CCl
inactive: [1] -7.25% | [2] -7.3% | [3] 1.1% | [4] 2.85% | [5] -1.8% | [6] 1.85%

CC(C)C(=O)OCc1ccccc1
inactive: [1] 0.95% | [2] -5.7% | [3] -6.75% | [4] -3.9% | [5] -10.8% | [6] -24.9%

COc1ccc(C2N(NC(=O)c3ccncc3)C(=O)CS2(=O)=O)cc1F (configuration not stated)
inactive: [1] -3.95% | [2] -12.6% | [3] -11.8% | [4] -1.55% | [5] 0.75% | [6] 0.95%

O=C1CC2CCCC23CC2(CCN13)OCCO2 (configuration not stated)
inactive: [1] -3.15% | [2] 0.7% | [3] -0.3% | [4] -27.4% | [5] -2.3% | [6] 6.35%

C#CC(OC(=O)NC(C(=O)OC)C(C)C)(c1ccccc1)c1ccccc1 (configuration not stated)
inactive: [1] 31.1% | [2] -10.3% | [3] 14.3% | [4] -4.85% | [5] 0.2% | [6] 7.55%

O=S(=O)(/C=C/c1ccc(F)cc1)Cc1ccccc1
inactive: [1] -3.2% | [2] -15.6% | [3] 0.65% | [4] 12.9% | [5] -4% | [6] 11.7%

COc1ccc(/C=C2/C(=O)N(c3ccccc3)N=C2C)cc1
inactive: [1] 22.2% | [2] -2.2% | [3] 17.3% | [4] 0.4% | [5] 16.7% | [6] 22.1%

O=C(O)CSc1ncnc2nc[nH]c12
inactive: [1] 1.6% | [2] -30.2% | [3] 1.9% | [4] 27.6% | [5] -5.25% | [6] -12.9%

CCCCNC(=O)Nc1nc2ccccc2s1
inactive: [1] 25.3% | [2] 2.15% | [3] 11.5% | [4] 38% | [5] -3% | [6] -1.7%

CNNC(=NS(=O)(=O)c1cc(C#N)c(NNC)cc1S)NNC
inactive: [1] 6.05% | [2] -3.95% | [3] -11.3% | [4] -36.5% | [5] -8.45% | [6] 12.3%

CCOC(=O)C1CC(C)c2[nH]c3ccccc3c21 (configuration not stated)
inactive: [1] 2.2% | [2] 6.9% | [3] -5.15% | [4] -25% | [5] -12% | [6] -13%

Nc1nc(C2CCCCC2)cc(=O)[nH]1
inactive: [1] 1.2% | [2] 9% | [3] -4.3% | [4] -25.1% | [5] 5.5% | [6] -0.65%

CCN(CC)c1ccc2c(C)c(Cc3ccccc3)c(=O)oc2c1
inactive: [1] 1.8% | [2] -22.8% | [3] 24.6% | [4] 7.7% | [5] 31.9% | [6] 0.7%

CCc1nnc(CC)n1N1C(=O)CCC1=O
inactive: [1] 24.1% | [2] 28.1% | [3] 26.2% | [4] 11.1% | [5] 24.8% | [6] 21.7%

Nc1ccc(C(=O)Nc2ccc(NC(=O)c3ccco3)c(O)c2)cc1
inactive: [1] 2.5% | [2] -11.3% | [3] 31.6% | [4] 13.4% | [5] 20.7% | [6] 10.1%

CC(C)(C)CC(C)(C)NCc1ccccc1
inactive: [1] 22.9% | [2] -5.55% | [3] 2.5% | [4] 0.2% | [5] 2.5% | [6] 18.3%

CC(C)(C)OC(=O)NC(Cc1ccc(O)cc1)C(=O)N1CCCC1C(=O)O (stereo not drawn) (Boc-Tyr-Pro-OH; configuration not given here)
inactive: [1] -13% | [2] -11.3% | [3] -20.9% | [4] -10.2% | [5] -22.9% | [6] -23.1%

Cn1cnc([N+](=O)[O-])c1C(=O)NCc1ccccc1
inactive: [1] -2.5% | [2] 9.1% | [3] 5.15% | [4] -20.8% | [5] -7.35% | [6] -9.05%

CC(=O)NC(CCCCNC(=O)OC(C)(C)C)C(=O)O (configuration not stated)
inactive: [1] -31.9% | [2] -42.2% | [3] -23.2% | [4] 7.45% | [5] -2.85% | [6] -39.1%

CCOC(=O)/C=C/c1nc(C(=O)OCC)c(C)c(=O)[nH]1
inactive: [1] -0.55% | [2] 8.3% | [3] 22% | [4] 7% | [5] 1.25% | [6] -24.1%

O=C(Nc1cc(-c2ccccc2)[nH]n1)c1ccccc1Cl
inactive: [1] 22.1% | [2] 16.6% | [3] 60.5% | [4] 31.2% | [5] 42.1% | [6] 28.3%

CC(=O)OCc1ccc(C)c(COC(C)=O)c1
inactive: [1] 3.45% | [2] -20.6% | [3] -9.4% | [4] 3.8% | [5] 1.1% | [6] -9.4%

CCN(CC)CCSc1ccnc2cc(Cl)ccc12
inactive: [1] 16.3% | [2] 23.1% | [3] 52.8% | [4] 47.5% | [5] 36% | [6] 21.8%

Cc1nc(N=C(N)N)nc2ccccc12
inactive: [1] 3.4% | [2] -8.45% | [3] 10.7% | [4] 16.8% | [5] 2.65% | [6] 14.2%

O=C(CCl)OCC(CCl)OC(=O)CCl (configuration not stated)
inactive: [1] -3.6% | [2] 29.1% | [3] 37.1% | [4] -15.2% | [5] 41.6% | [6] 0.6%

O=C(O)C1CC2CC(=O)C1C2 (configuration not stated)
inactive: [1] 12.8% | [2] -5.45% | [3] -0.85% | [4] -9.75% | [5] 3.4% | [6] 9%

CCNS(=O)(=O)c1cc(C(=O)O)cc(C(=O)O)c1
inactive: [1] 6.9% | [2] -7.6% | [3] -4.95% | [4] -28.9% | [5] -5.55% | [6] 0.15%

OCC1CCN(CCOCc2ccccc2)C1 (configuration not stated)
inactive: [1] 9.25% | [2] -0.4% | [3] -2.3% | [4] -32.5% | [5] -7.05% | [6] 7.6%

Cc1nc(N)c2c(ncn2C2OC(CO)C(O)C2O)n1 (configuration not stated)
inactive: [1] 9.35% | [2] 1.85% | [3] -5.3% | [4] -8.8% | [5] -9.15% | [6] 14.6%

CCOC(=O)CCC(=O)Oc1cccc2c1C(=O)c1c(OC(=O)CCC(=O)OCC)cccc1C2=O
inactive: [1] 40.5% | [2] 37% | [3] 9.8% | [4] 17.2% | [5] 6.45% | [6] 47.7%

CN(CC(=O)NC(=O)c1ccccc1)c1ccccc1
inactive: [1] 4% | [2] -2% | [3] 8.85% | [4] -0.75% | [5] 11% | [6] 3.2%

From PubChem BioAssay (NCI)
